Among the data in PubChem BioAssay (NCI) are growth values, retold here.

Some test systems named below: NCI-H23 lung; NCI-H226 lung; NCI-H322M lung; HOP-62 NSCLC; NCI-H460 lung; HOP-92 NSCLC; NCI-H522 lung; A549/ATCC NSCLC; 786-0 renal; COLO 205 colon; DU-145 prostate; K-562 leukemia; MALME-3M melanoma; MDA-MB-231 breast; RXF 393 renal; SF-268 CNS; SF-295 CNS; SF-539 CNS; UACC-257 melanoma; M14 melanoma.
Test in all cases: NCI-60 one-dose screen, 48 h (100 = growth as untreated, 0 = no growth, -100 = all killed)
Common to all, as to settings: 10 µM unless noted

Compounds without any hit were thinned out: in the full panel of roughly 83,000, 20% have a hit.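 Percent growth is the endpoint: 0 to 100 indicates growth inhibition (40 means 60% inhibition), 0 means no net growth, and negative values indicate cell death.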 Values without a mark were called inactive. Active and inactive are the calls of the source. Rule for the calls: active = growth percent below 10; inactive = the rest.

`CCCCCN1C=C/C(=C\C(=O)N(C)c2cccc3ccccc23)c2ccccc21`: the growth is 81.4% in the test on NCI-H23 lung; 101% in the test with NCI-H226 lung; 97.7% in the test with NCI-H322M lung; 102% in the test on HOP-62 NSCLC; 105% with NCI-H460 lung; 92.6% in the test on HOP-92 NSCLC. Moreover, the growth with NCI-H522 lung is 83.1%; with A549/ATCC NSCLC, 102%; in the test with 786-0 renal it was 96.8%; in the test with COLO 205 colon it was 109%; in the test on DU-145 prostate, 104%; in the test with K-562 leukemia, 77.4%. Also, the growth in the test with MALME-3M melanoma is 94%; with MDA-MB-231 breast, 106%; in the test on RXF 393 renal, 107%; in the test on SF-268 CNS, 95.3%; with SF-295 CNS, 97.7%; in the test on SF-539 CNS, 105%. For the same compound, the growth in the test with UACC-257 melanoma was 106%; with M14 melanoma, 102%.

With `COc1ccc(-n2cc(-c3cc(OC)c(OC)c(OC)c3)n(C(C)=O)c2=O)cc1`, the growth with NCI-H23 lung is 95%; in the test on NCI-H226 lung, 94.6%; in the test with NCI-H322M lung, 78.8%; in the test with HOP-62 NSCLC it was 126%; with NCI-H460 lung, 109%; in the test on HOP-92 NSCLC, 85.7%. The growth in the test on NCI-H522 lung is 77.4%; in the test on A549/ATCC NSCLC, 99.8%; in the test on 786-0 renal, 64.5%; with COLO 205 colon it was 91.5%; in the test with DU-145 prostate, 109%; with K-562 leukemia, 92.9%. Further, the growth in the test on MALME-3M melanoma is 79.4%; in the test with MDA-MB-231 breast, 86.4%; in the test on RXF 393 renal, 111%; in the test on SF-268 CNS, 94.7%; with SF-295 CNS, 82.1%; in the test with SF-539 CNS, 90.2%. Moreover, the growth was 90.3% in the test on UACC-257 melanoma and 111% in the test with M14 melanoma.

As for `Nc1nnc(C(=O)c2cnc3n(c2=O)CCCCC3)s1`, the growth is 96.7% in the test on NCI-H23 lung; 92.4% with NCI-H226 lung; 103% in the test on NCI-H322M lung; 101% with HOP-62 NSCLC; 108% with NCI-H460 lung; 98.4% with HOP-92 NSCLC. For the same compound, the growth is 98% in the test on NCI-H522 lung; 102% with A549/ATCC NSCLC; 101% in the test with 786-0 renal; 118% in the test with COLO 205 colon; 103% with DU-145 prostate; 92.3% in the test on K-562 leukemia. Besides, the growth in the test on MALME-3M melanoma was 101%; with MDA-MB-231 breast, 90.4%; in the test on RXF 393 renal, 104%; in the test on SF-268 CNS, 96.6%; in the test with SF-295 CNS, 101%; with SF-539 CNS, 94.3%. For the same compound, the growth with UACC-257 melanoma is 101%; in the test with M14 melanoma, 96.7%.

With `CC(=O)[C@@H]1CC[C@]2(C(=O)n3ccnc3)CC[C@]3(C)[C@H](CC[C@@H]4[C@@]5(C)Cc6c([nH]c7ccccc67)C(C)(C)[C@@H]5CC[C@]43C)[C@@H]12`, the growth in the test with NCI-H23 lung is 87.8%; in the test with NCI-H226 lung it was 76.3%; in the test on NCI-H322M lung it was 95.3%; in the test on HOP-62 NSCLC it was 95.7%; in the test on NCI-H460 lung, 80.9%; in the test with HOP-92 NSCLC, 93.9%. Besides, the growth was 82.9% in the test on NCI-H522 lung; 68.2% in the test on A549/ATCC NSCLC; 94.4% with 786-0 renal; 101% in the test with COLO 205 colon; 98.5% in the test on DU-145 prostate; 67.7% in the test with K-562 leukemia. Besides, the growth in the test with MALME-3M melanoma is 102%; in the test on MDA-MB-231 breast it was 90.7%; in the test with RXF 393 renal, 106%; in the test on SF-268 CNS it was 90.8%; in the test with SF-295 CNS it was 82.8%; in the test on SF-539 CNS it was 97%. The growth in the test with UACC-257 melanoma was 97.1%; with M14 melanoma, 96.1%.

`COc1ccccc1C(C[N+](=O)[O-])c1c(-c2ccccc2)[nH]c2cc(C)ccc12` (stereo not given): the growth in the test on NCI-H23 lung is 68.4%; in the test with NCI-H226 lung, 53.1%; in the test with NCI-H322M lung, 90.4%; with HOP-62 NSCLC, 71.9%; in the test with NCI-H460 lung, 85.2%; with HOP-92 NSCLC, 64.4%. Besides, the growth with NCI-H522 lung was 27.8%; with A549/ATCC NSCLC, 61.8%; in the test on 786-0 renal, 86.8%; in the test with COLO 205 colon it was 78.4%; in the test with DU-145 prostate it was 101%; in the test with K-562 leukemia, 8.66% (active). In addition, the growth with MALME-3M melanoma is 61.2%; with MDA-MB-231 breast it was 55.4%; in the test on RXF 393 renal, 74.7%; in the test on SF-268 CNS, 78.6%; in the test with SF-295 CNS, 54.1%; in the test on SF-539 CNS, 84.2%. In addition, the growth with UACC-257 melanoma is 83%; with M14 melanoma, 45.6%.

Regarding `CC(=O)N1c2ccccc2NC2=C(C(=O)N(C)C2(C)C)C1C` (stereo not given), the growth in the test on NCI-H23 lung was 50.2%; with NCI-H226 lung, 91.1%; with NCI-H322M lung it was 73.4%; in the test on HOP-62 NSCLC, 61.6%; in the test on NCI-H460 lung it was 21.9%; in the test with HOP-92 NSCLC it was 37.5%. For the same compound, the growth in the test with NCI-H522 lung is 18.6%; with A549/ATCC NSCLC, 80.3%; in the test on 786-0 renal, 80.1%; in the test on COLO 205 colon, 14.2%; in the test with DU-145 prostate it was 79%; in the test with K-562 leukemia, 16.6%. Moreover, the growth in the test with MALME-3M melanoma is 44.3%; in the test with MDA-MB-231 breast it was 63.3%; in the test with RXF 393 renal, 27.8%; with SF-268 CNS it was 43%; in the test on SF-295 CNS, 46%; in the test on SF-539 CNS it was 20.1%. Moreover, the growth was 36.4% in the test with UACC-257 melanoma and 21.5% in the test on M14 melanoma.

Take `NC(=O)CN1CCN(c2ccccc2Cl)CC1`: the growth in the test with NCI-H23 lung was 99.7%; with NCI-H226 lung, 102%; with NCI-H322M lung, 94.3%; in the test with HOP-62 NSCLC, 104%; with NCI-H460 lung, 111%; in the test with HOP-92 NSCLC, 103%. The growth in the test on NCI-H522 lung was 92.3%; in the test with A549/ATCC NSCLC it was 111%; with 786-0 renal, 91.6%; in the test with COLO 205 colon, 110%; in the test on DU-145 prostate, 108%; with K-562 leukemia, 97.2%. For the same compound, the growth with MALME-3M melanoma is 104%; in the test on MDA-MB-231 breast, 102%; with RXF 393 renal, 112%; in the test on SF-268 CNS, 106%; in the test on SF-295 CNS, 97.9%; with SF-539 CNS, 107%. Moreover, the growth is 107% in the test with UACC-257 melanoma and 102% with M14 melanoma.

Take `O=C(Nc1nc(-c2ccccc2Cl)cs1)c1cc(-c2ccccc2)nc2ccc(Cl)cc12`: the growth in the test with NCI-H23 lung was 51.3%; in the test on NCI-H226 lung it was 74.3%; in the test with NCI-H322M lung it was 93.8%; in the test on HOP-62 NSCLC, 84.6%; in the test with NCI-H460 lung it was 102%; in the test with HOP-92 NSCLC it was 42.8%. Also, the growth in the test on NCI-H522 lung was 78.6%; with A549/ATCC NSCLC it was 99.7%; in the test on 786-0 renal it was 89.4%; in the test with COLO 205 colon, 87.6%; in the test on DU-145 prostate it was 77.8%; with K-562 leukemia, 25.2%. Further, the growth in the test with MALME-3M melanoma is 63.9%; with MDA-MB-231 breast, 46.8%; in the test with RXF 393 renal, 87.2%; with SF-268 CNS it was 44.7%; with SF-295 CNS, 81.1%; with SF-539 CNS it was -7.04% (active). Also, the growth with UACC-257 melanoma is 84.6%; in the test on M14 melanoma it was 4.1% (active).
